Data published in PubChem BioAssay AID2685 (National Center for Advancing Translational Sciences (NCATS), 2010).
About 2,100 (0.66%) of roughly 320,000 compounds were called active. About 53% were inconclusive and are not listed. The call rests on the fitted dose curve; in most records, active means well fitted inhibition curve with a large enough effect in the signal ratio, with a control signal flat (not every such curve was filed as active); inconclusive means small, poorly fitted or top-dose-only effect, or effect the other way, or a change in a side signal; inactive means flat fitted curve, though single readings scatter; the % refers to the signal ratio. The entries come from a sample that favours actives as a whole.

Test: qHTS Assay for Lipid Storage Modulators in Drosophila S3 Cells;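 on cell number change: cells counted by Cell Tracker Red CMTPX staining in the red channel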; on lipid storage change, negative = inhibition: on the % scale 0 is the no-effect control and ±100 the full control effect
Conditions: BODIPY lipid droplet fluorescence, 18-24 h, cells fed with added oleic acid; cell number change: measured here: cell count max response; series mostly up to 46.1 µM; lipid storage change, negative = inhibition: at the top concentration
How it was run: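 Laser-scanning cytometry quantifies lipid droplet accumulation (500–530 nm total intensity; droplet/cell object ratio) in oleic acid-fed (400 uM added) Drosophila S3 cells treated with a concentration series. 20 uM Triacsin C defined 100% inhibition.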
Potency means the concentration at half of the fitted maximal effect.

SMILES | lipid storage change, negative = inhibition | cell number change [%] | Potency | outcome
COc1cc(CNC2CCCCCCC2)cc(Cl)c1OCC(N)=O | -14.6% (inactive) | 6.3 | – | –
COC(=O)c1cccc(NC(=O)C(C)(C)C)c1 | -0.0627% (inactive) | -0.276 | – | –
CCOc1c(Br)cc(CNc2ccc(N3CCOCC3)cc2)cc1OC | -18.5% (inactive) | -20.8 | – | –
COc1ccc(OC)c(CCNC(=O)CCCc2nnc3n(C)c(=O)c4sccc4n23)c1 | – | -24.6 | 7.31 µM (active) | –
O=C(O)c1ccccc1N/N=C/C1=C(N2CCOCC2)C(=C\c2ccccc2)/CC1 | 8.4% (inactive) | – | – | –
O=C(NCC1CCCO1)c1ccc2c(c1)C(=O)N(c1cccc([N+](=O)[O-])c1)C2=O (stereo unspecified) | – | -9.52 | 0.82 µM (active) | –
COCCn1c(Cc2ccccc2)nnc1SCC(=O)N1CCCC1=O | 10.9% (inactive) | 2.89 | – | –
CCOc1ccc(CNc2ccc(N3CCCC3)cc2)cc1 | – | – | – | inactive
CC(=O)c1ccc(NC(=O)c2ccc(CSc3ccccc3)o2)cc1 | 15.1% (inactive) | 3.7 | – | –
O=c1oc(-c2cc3ccccc3o2)nc2sc3c(c12)CCCC3 | 0.767% (inactive) | -5.74 | – | –
O=C(NCCCCO)c1ccc2c3c(cccc13)CC2 | -7.19% (inactive) | -6.57 | – | –
COc1ccc(OCC(=O)NCCc2c[nH]c3ccccc23)cc1 | -6.71% (inactive) | -0.0954 | – | –
COc1ccc(NS(=O)(=O)c2ccc3c(c2)N(C(C)=O)CC(C)S3)c(OC)c1 (stereo unspecified) | – | 6.52 | – | inactive
O=C(O)c1oc2ccc(Br)cc2c1-n1cccc1 | – | – | – | inactive
CCc1cc(C(=O)Nc2ncccc2O)sc1C | -8.93% (inactive) | -6.68 | – | –
CCCSc1nnc(NC(=O)CSc2nc3[nH]c(=O)cc(O)c3s2)s1 | -8.42% (inactive) | -1.41 | – | –
OCC1(CCc2ccccc2)CCN(Cc2cnc(N3CCCC3)s2)CC1 | -4.43% (inactive) | -1.4 | – | –
O=C(CCCCCNC(=O)c1ccccc1)N/N=C/c1ccccc1O | – | -19.4 | 9.2 µM (active) | –
Cc1ccccc1-n1nc(C)c2cc(C(=O)N3CCN(S(=O)(=O)c4ccc(Cl)cc4)CC3)sc21 | -0.0133% (inactive) | -4.24 | – | –
COc1cc(NC(=O)c2ccc([N+](=O)[O-])o2)ccc1NC(=O)c1ccco1 | – | -26.2 | 8.2 µM (active) | –
O=C(CSc1nc2ccccc2o1)N1N=C(c2cccs2)CC1c1ccc(F)cc1 (stereo unspecified) | – | -17.4 | – | inactive
COc1ccc(Cn2nc(C)cc2C)cc1OC | 29.5% (inactive) | – | – | –
CCC(CC)c1nnc(NC(=O)CN2C(=O)NC3(CCCC3)C2=O)s1 | – | 9 | – | inactive [at 0.369 µM]
Cc1onc(-c2ccccc2Cl)c1C(=O)Nc1ccccc1 | 9.8% (inactive) | 6.9 | – | –

SMILES | lipid storage change, negative = inhibition | cell number change [%] | Potency | outcome
OC(COc1ccc(C2C=CCC2)cc1)CN1CCCCC1 (stereo unspecified) | – | 1.19 | 0.731 µM (active) | –
O=[N+]([O-])c1ccc(S(=O)(=O)NCCc2ccncc2)cc1 | 11.3% (inactive) | 17.1 | – | –
Clc1ccc(-c2nnc(N3CCOCC3)o2)cc1 | – | 3.72 | – | inactive
CCOCCOc1cccc(C(=O)NC(c2ccccc2)C(C)C)c1 (stereo unspecified) | -3.66% (inactive) | 13.4 | – | –
C/C(CC(O)c1ccc2ccccc2n1)=N/O (stereo unspecified) | – | 3.68 | 10.3 µM (active) | –
Cc1ccc(N2CCN(S(=O)(=O)N3CCCCC3)CC2)c(C)c1 | -0.445% (inactive) | 18.1 | – | –
Cc1cc(Cl)c2oc(C(=O)N3CCN(C4CCS(=O)(=O)C4)CC3)c(C)c2c1 (stereo unspecified) | -12.8% (inactive) | 16.7 | – | –
Cc1ccn(CC(=O)N2CCCC(N3CCN(c4cccc(Cl)c4)CC3)C2)n1 (stereo unspecified) | – | 14.6 | – | inactive
CN(C)C(CNC(=O)c1cc(S(=O)(=O)N(C)c2ccc(F)cc2)ccc1Cl)c1ccco1 (stereo unspecified) | – | – | – | inactive
CC(=O)c1cccc(NC(=O)c2ccccc2OCc2ccc(F)cc2)c1 | -11.7% (inactive) | 17.5 | – | –
Cc1nc(SCC(O)CCl)c([N+](=O)[O-])[nH]1 (stereo unspecified) | -0.122% (inactive) | 21.1 | – | –
COc1cc(/C=C2\SC(=S)N(CCCCC(=O)O)C2=O)ccc1OS(=O)(=O)c1ccc(C)cc1 | – | -25.4 | 20.6 µM (active) | –
Cc1cc(C(=O)N2CCCC(C(=O)c3ccc4ccccc4c3)C2)nn1C (stereo unspecified) | – | 11.4 | – | inactive
CN1CCN(C(c2ccccc2)c2ccccc2)CC1 | -13.1% (inactive) | 2.24 | – | –
Cc1nc(Cc2ccc(OC(C)C)cc2)[nH]c(=O)c1CC(=O)O | 17.8% (inactive) | 12.4 | – | –
CCCCCCCNC(=O)C1(CC2CC(c3cccc(Br)c3)=NO2)CCN(C(=O)c2cc(OCC)c(OCC)c(OCC)c2)CC1 (stereo unspecified) | -9.14% (inactive) | -10.9 | – | –
COc1ccc(C(=O)N/C(=C\c2cn(C)c3ccccc23)C(=O)N2CCOCC2)cc1OC | – | 9.92 | 23.1 µM (active) | –
O=C(Cn1cccc1C(=O)c1ccccc1)NCCCN1CCOCC1 | 4.62% (inactive) | -0.598 | – | –
Cc1ccc(S(=O)(=O)CC(=O)Nc2nc(-c3ccccc3)cs2)cc1 | – | – | – | inactive
O=C(COC(=O)Cn1cnc2ccccc21)NCCC1=CCCCC1 | -86.9% (inactive) | -15.3 | – | –
CC(C)c1nnc(SCC(=O)N2CCOCC2)n1C | -0.0362% (inactive) | 3.98 | – | –
O=C(CNS(=O)(=O)c1cccc2nonc12)NCc1ccc(F)cc1 | – | – | – | inactive
Nc1nc(N2CCN(C(=O)c3ccco3)CC2)nc2ccccc12 | 3.78% (inactive) | 7.42 | – | –
CC(C)OCCCNC(=O)CCC(=O)NNc1nc2ccccc2c2nc(-c3ccccc3)nn12 | – | -5.84 | 11.6 µM (active) | –

SMILES | lipid storage change, negative = inhibition | cell number change [%] | Potency | outcome
O=C(O)c1ccc(NC(=O)C2CC=CCC2C(=O)O)cc1 (stereo unspecified) | – | 3.62 | 0.184 µM (active) | –
O=C(CCN1CCN(CCO)CC1)Nc1ccc(F)c(F)c1 | – | 1.67 | 6.51 µM (active) | –
O=C(Nc1ccccn1)c1sc2cccc(F)c2c1Cl | 1.57% (inactive) | 9.28 | – | –
COc1ccc(/C=C2\SC(=O)N(CCNC(=O)C3CC4C=CC3C4)C2=O)cc1 (stereo unspecified) | 22.3% (inactive) | – | – | –
O=C(COC(=O)Cc1n[nH]c(=O)c2ccccc12)Nc1ccc(Cl)cc1F | 4.92% (inactive) | -2.17 | – | –
CC(=O)N/N=C(\C)CC(=O)Nc1cccc2c1CCCC2 | 18.2% (inactive) | -11.4 | – | –
Cc1ccc(S(=O)(=O)N2CC(=O)Nc3ccccc32)c(C)c1NS(C)(=O)=O | -1.89% (inactive) | -8.89 | – | –
C[N+]1(C)CC2([N+](=O)[O-])CC=C(Oc3ccccc3)C([N+](=O)[O-])(C2)C1 (stereo unspecified) | -9.09% (inactive) | -16.8 | – | –
CCCn1c(C)cc(C(=O)COc2ccc(S(=O)(=O)N(CC)CC)cc2[N+](=O)[O-])c1C | – | -12.5 | 25.9 µM (active) | –
Cc1ccc(NC(=O)c2c(F)cccc2Cl)cc1NS(C)(=O)=O | -2.17% (inactive) | 5.84 | – | –
COC(=O)c1cc(CNC(=O)c2sccc2-c2ccccc2)ccc1OC | -18.3% (inactive) | -10.7 | – | –
COc1ccccc1-n1c(SCC(=O)N2CCOCC2)nc(O)c(Cc2ccccc2)c1=O | – | -8.86 | 13 µM (active) | –
CC(=O)NN1C(=O)c2ccccc2NC1c1cccc([N+](=O)[O-])c1 (stereo unspecified) | 0.744% (inactive) | -1.27 | – | –
CC(=O)NNC(=O)c1[nH]c2ccc(Cl)cc2c1-c1ccccc1 | 24.7% (inactive) | 19.7 | – | –
O=C(COC(=O)Cc1ccccc1F)Nc1cc(S(=O)(=O)N2CCOCC2)ccc1N1CCCC1 | 0.102% (inactive) | 0.15 | – | –
Cn1c(=O)c2cc3c(nc2n(C)c1=O)CC(c1ccccc1)CC3=O (stereo unspecified) | -3.1% (inactive) | 11.1 | – | –
CCOc1ccc(S(=O)(=O)Nc2cccc(C(=O)N3CCN(c4ccc(OC)cc4)CC3)c2)cc1 | 6.02% (inactive) | -10.3 | – | –
CC(=O)COc1nc2c(c(-c3ccco3)c1C#N)CCc1ccccc1-2 | -0.398% (inactive) | 7.55 | – | –
COc1ccc(NC(=O)COC(=O)Cc2cccs2)cc1OC | 24.7% (inactive) | -0.769 | – | –
Cn1cccc2[nH]c(=O)nc1-2 | – | 10.2 | – | inactive
CCN(CC)S(=O)(=O)c1ccc(C(=O)NCCCN=C2NS(=O)(=O)c3ccccc32)cc1 | 3.19% (inactive) | 17.2 | – | –
O=C(OCCc1cc2ccccc2c(=O)o1)c1cccc(Br)c1 | – | -23.3 | 0.13 µM (active) | –
COc1ccc(OC)c2[nH]c(=O)c(CCNC(=O)c3ccc(S(=O)(=O)N4CCCC4)cc3)cc12 | -1.53% (inactive) | 1.32 | – | –
NC(=O)C1CCCN(Cc2ccc3ccccc3c2)C1 (stereo unspecified) | – | 10.8 | – | inactive

SMILES | lipid storage change, negative = inhibition | cell number change [%] | Potency | outcome
O=C1NC(c2ccccc2)=C(c2ccc3ccccc3n2)C(c2ccccc2)N1 (stereo unspecified) | 9.51% (inactive) | -0.112 | – | –
CCN1C(=O)[C@@H]2C(C(=O)c3cnccn3)=NN[C@@H]2C1=O | 1.67% (inactive) | 10.4 | – | –
CC1(C)CC(=O)N(c2ccc(C#N)cc2)C(=O)C1 | – | -0.525 | – | inactive
Cc1cc([N+](=O)[O-])ccc1NCc1ccccc1[N+](=O)[O-] | 13.6% (inactive) | 7.15 | – | –
C=CCn1c(SCc2ccc3c(c2)OCO3)nc2scc(-c3ccco3)c2c1=O | 34.4% (inactive) | -2.61 | – | –
CCOC(=O)CN1C(=O)C2(OCCCO2)c2ccccc21 | – | – | 23.1 µM (active) | –
COC(=O)/C=C1\NCCNC1=O | -11.5% (inactive) | 9.92 | – | –
COc1nc(OC)nc(N2CCC(C(=O)Nc3cccc4ccccc34)CC2)n1 | 14.5% (inactive) | -0.422 | – | –
Cc1ncsc1C(=O)NCc1ccc(N2CCCC2=O)cc1 | – | – | 2.59 µM (active) | –
O=C(Oc1ccc(/C=N/O)cc1)c1ccccc1Cl | 14.4% (inactive) | -11.5 | – | –
COc1ccc(N2C(=S)NC3CS(=O)(=O)CC32)cc1 (stereo unspecified) | 4.54% (inactive) | 0.125 | – | –
COc1ccc(N(Cc2cc3ccc(C)cc3[nH]c2=O)C(=O)c2ccco2)cc1 | 14.3% (inactive) | 1.12 | – | –
C=CCC(NCc1ccco1)c1ccc(OC)c(OC)c1 (stereo unspecified) | – | – | 23.1 µM (active) | –
CCCCCOC(=O)CCN1C(=O)/C(=C2\SC(=S)N(CCC(=O)OCCCCC)C2=O)SC1=S | 13.2% (inactive) | -3.31 | – | –
O=C(COC(=O)c1ccc[nH]c1=O)NC1CCCc2ccccc21 (stereo unspecified) | – | 6.05 | – | inactive
O=C(COC(=O)c1ccccn1)Nc1cccc(Cl)c1Cl | 10.9% (inactive) | -0.814 | – | –
Fc1ccc(NC(=S)N2CCCc3ccccc32)cc1 | 7.56% (inactive) | -5.16 | – | –
CCN1C(=O)/C(=c2\sc3nc(=O)c(Cc4ccccc4)nn3c2=O)c2ccccc21 | 3.23% (inactive) | 6.19 | – | –
COc1ccc(NC(=O)COC(=O)[C@@H]2CCCN2C(=O)c2cccs2)c(OC)c1 | -14.7% (inactive) | -0.232 | – | –
CC1Sc2ccc(S(=O)(=O)NCCc3ccc(S(N)(=O)=O)cc3)cc2NC1=O (stereo unspecified) | – | -0.885 | 2.59 µM (active) | –
CNC(=O)C(=O)Nc1nc(C23CC4CC(CC(C4)C2)C3)cs1 | 0.543% (inactive) | – | – | –
Cc1ccsc1C(=O)OCC(=O)NC1CCS(=O)(=O)C1 (stereo unspecified) | -5.35% (inactive) | 0.0545 | – | –
